From PubChem BioAssay (NCI)
Values joined by “and” are separate entries in the source; they are usually repeats but may differ in a detail not shown here. Equal entries are not always repeated. The panel holds about 83,000 compounds, 20% with a hit somewhere; the sample as a whole holds those more often.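 Treatment: one concentration, 48 hours, 96-well format. Scoring: percent growth, with anything below 10 considered active.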 Values without a mark were called inactive. Active and inactive are the calls of the source.

Each compound was assayed on MDA-MB-468 breast (assay: NCI-60 one-dose screen, 48 h (100 = growth as untreated, 0 = no growth, -100 = all killed)). Conditions: 10 µM unless noted.

SMILES | growth
COc1cnc2c(c1)C(=O)c1c-2n(CCCCl)c(=O)c2ccncc12 | 34.1%
CC1(CO)CCCC1NCCNC1CCCC1(C)CO (stereo not given) | 104% and 95.5%
COc1ccc2cc(/C=C3\N=C(c4cc(OC)c(OC)c(OC)c4)OC3=O)c(OC)nc2c1 | 108%
O=S(=O)(O)c1ccc(O)c(C2CCCCC2)c1 | 103%
NC(CCc1nc2ccccc2c(=O)[nH]1)C(=O)O (stereo not given) | 105%
C=CCN1C(=O)/C(=C\c2ccc3c(c2)CCC3)SC1=S | 116%
COc1ccc(NS(=O)(=O)c2ccc(C)cc2)c([N+](=O)[O-])c1 | 86.6%
COc1ccc(C(=O)NC(=O)Nc2ccc3c(c2)NC(=O)/C3=C\c2[nH]c(C)c(C(=O)O)c2C)c(F)c1 | 12.3%
CCOC(=O)c1sc(NS(=O)(=O)c2ccccc2)nc1C | 106%
c1ccc(COCC[P+](c2ccccc2)(c2ccccc2)c2ccccc2)cc1 | -10.4% (active)
O=c1nc(-c2ccccc2)c2cc(-c3ccc(N4CCOCC4)cc3)ccc2[nH]1 | 77.4%
O=C(C[C@@]1(O)C(=O)Nc2c(Cl)ccc(Cl)c21)c1ccc(C2CC2)cc1 | -4.24% (active)
Cn1c2ccccc2c2c3c(c4c5ccc(Br)cc5oc4c21)C(=O)N(O)C3=O | 46.2%
N#Cc1c(NC(=O)c2ccccc2)sc2c1CCC(=O)C2 | -9.47% (active)
c1ccc2c(NCCCn3ccnc3)c3oc4ccccc4c3nc2c1 | -8.65% (active)
